According to paper PMC5700166:

Columns and labels:
[1] = molecular target: T1, GST-Nv-NF-kB (Ser allele) (Nematostella vectensis, UniProt A7UNT2 2-411); assay: protein-binding microarray (PBM); PBM: ~300 nM protein, 6 mM HEPES pH 7.8, 80 mM KCl, 0.5 mM EDTA, 0.5 mM EGTA, 6% glycerol, 35 ng/ul poly-dIdC, 1% milk, 1 h, room temperature; Ap Aiptasia and Nv Nematostella (sea anemones) / Co Capsaspora / Aq Amphimedon (sponge) / Dm Drosophila / Hu human; RHD is the Rel homology domain; high values mean tight binding; details: dsDNA, one strand shown
T1 sequence: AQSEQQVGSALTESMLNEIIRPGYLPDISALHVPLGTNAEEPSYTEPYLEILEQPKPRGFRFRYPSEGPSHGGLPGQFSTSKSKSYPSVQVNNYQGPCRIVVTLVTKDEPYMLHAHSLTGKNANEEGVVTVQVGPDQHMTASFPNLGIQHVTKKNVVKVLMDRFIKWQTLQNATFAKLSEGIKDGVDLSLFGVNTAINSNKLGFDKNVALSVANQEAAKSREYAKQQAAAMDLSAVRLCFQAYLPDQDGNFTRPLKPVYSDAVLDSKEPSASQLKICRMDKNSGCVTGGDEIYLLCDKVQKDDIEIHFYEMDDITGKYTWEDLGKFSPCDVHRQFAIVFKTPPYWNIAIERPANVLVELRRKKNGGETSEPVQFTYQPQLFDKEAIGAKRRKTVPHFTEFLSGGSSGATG

GST-Hu-p50 = GST-Hu-p50 (Homo sapiens, UniProt P19838 7-356); assay: as above; details: dsDNA, one strand shown
Chain of GST-Hu-p50 (P19838 7-356): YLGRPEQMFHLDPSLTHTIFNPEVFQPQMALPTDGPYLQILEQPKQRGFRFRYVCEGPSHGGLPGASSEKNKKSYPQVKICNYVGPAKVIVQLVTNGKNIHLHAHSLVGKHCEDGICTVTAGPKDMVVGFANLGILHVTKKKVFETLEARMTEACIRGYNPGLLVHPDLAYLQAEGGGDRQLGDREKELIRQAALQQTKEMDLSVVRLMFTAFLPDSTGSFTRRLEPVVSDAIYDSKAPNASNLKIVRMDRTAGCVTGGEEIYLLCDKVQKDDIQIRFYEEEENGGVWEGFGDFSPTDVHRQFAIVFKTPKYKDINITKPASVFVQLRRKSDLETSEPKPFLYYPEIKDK

| Sequence | binding signal [1] [z-score] | binding signal (GST-Hu-p50) [z-score] |
| --- | --- | --- |
| CCGATTAACATCAGGGAACTCCATGATGTTAATCGGGTCTTGATTCGCTTGACGCTGCTG | 1.24 | 1.7 |
| CCGATTAACATCAGGAACGTCCCTGATGTTAATCGGGTCTTGATTCGCTTGACGCTGCTG | 2.75 | 2.12 |
| CCGATTAACATCACAAACTTCCCTGATGTTAATCGGGTCTTGATTCGCTTGACGCTGCTG | 4.44 | 2.88 |
| CCGATTAACATCAGGGGCTGTACTGATGTTAATCGGGTCTTGATTCGCTTGACGCTGCTG | 2.32 | 3.36 |
| CCGATTAACATCAAGAGACCCCCTGATGTTAATCGGGTCTTGATTCGCTTGACGCTGCTG | 2.79 | 3.43 |
| CCGATTAACATCAGGCCCCCCCCTGATGTTAATCGGGTCTTGATTCGCTTGACGCTGCTG | 3.9 | 4.51 |
| CCGATTAACATCAGGGAATCCTATGATGTTAATCGGGTCTTGATTCGCTTGACGCTGCTG | 4.4 | 2.72 |
| CCGATTAACATCAGGGGTTTCACTGATGTTAATCGGGTCTTGATTCGCTTGACGCTGCTG | 2.32 | 4.22 |
| CCGATTAACATCAGGGAAAGAACTGATGTTAATCGGGTCTTGATTCGCTTGACGCTGCTG | 3.33 | 2.37 |
| CCGATTAACATCAAGGATTCCCGTGATGTTAATCGGGTCTTGATTCGCTTGACGCTGCTG | 2.82 | 2.13 |
| CCGATTAACATCAAATAGGGAATTGATGTTAATCGGGTCTTGATTCGCTTGACGCTGCTG | 4.24 | 3.55 |
| CCGATTAACATCAGACTGGGAAATGATGTTAATCGGGTCTTGATTCGCTTGACGCTGCTG | 1.66 | 1.43 |
| CCGATTAACATCAAAAAAACCCATGATGTTAATCGGGTCTTGATTCGCTTGACGCTGCTG | 4.6 | 4.37 |
| CCGATTAACATCACGAGATTCCCTGATGTTAATCGGGTCTTGATTCGCTTGACGCTGCTG | 3.97 | 2.64 |
| CCGATTAACATCAGGGAAACTCATGATGTTAATCGGGTCTTGATTCGCTTGACGCTGCTG | 4.62 | 3.13 |
| CCGATTAACATCAATCACCCCCATGATGTTAATCGGGTCTTGATTCGCTTGACGCTGCTG | 2.78 | 3.76 |
| CCGATTAACATCAAGGAAAAACCTGATGTTAATCGGGTCTTGATTCGCTTGACGCTGCTG | 1.47 | 1.12 |

| Sequence | binding signal [1] [z-score] | binding signal (GST-Hu-p50) [z-score] |
| --- | --- | --- |
| CCGATTAACATCAGATTTTTCCCTGATGTTAATCGGGTCTTGATTCGCTTGACGCTGCTG | 6.27 | 3.71 |
| CCGATTAACATCAGAAATGGGAATGATGTTAATCGGGTCTTGATTCGCTTGACGCTGCTG | 1.7 | 1.72 |
| CCGATTAACATCAGGGGGGTACATGATGTTAATCGGGTCTTGATTCGCTTGACGCTGCTG | 3.54 | 2.93 |
| CCGATTAACATCAAAAGACCCCCTGATGTTAATCGGGTCTTGATTCGCTTGACGCTGCTG | 5.47 | 5.26 |
| CCGATTAACATCAGGGAGTTCCATGATGTTAATCGGGTCTTGATTCGCTTGACGCTGCTG | 2.53 | 2.54 |
| CCGATTAACATCACCGCCCCCCCTGATGTTAATCGGGTCTTGATTCGCTTGACGCTGCTG | 4.44 | 4.53 |
| CCGATTAACATCAATTCCCATGATGATGTTAATCGGGTCTTGATTCGCTTGACGCTGCTG | 1.33 | 1.61 |
| CCGATTAACATCAGGGGACAACCTGATGTTAATCGGGTCTTGATTCGCTTGACGCTGCTG | 4.41 | 4.2 |
| CCGATTAACATCAGGGGGTGTAATGATGTTAATCGGGTCTTGATTCGCTTGACGCTGCTG | 4.19 | 3.98 |
| CCGATTAACATCACACCCCCCCCTGATGTTAATCGGGTCTTGATTCGCTTGACGCTGCTG | 3.66 | 3.76 |
| CCGATTAACATCAGGGATTACCATGATGTTAATCGGGTCTTGATTCGCTTGACGCTGCTG | 2.16 | 1.76 |
| CCGATTAACATCAGGGTATTACCTGATGTTAATCGGGTCTTGATTCGCTTGACGCTGCTG | 4.88 | 3.33 |
| CCGATTAACATCAGGGGCGCCCCTGATGTTAATCGGGTCTTGATTCGCTTGACGCTGCTG | 4.55 | 4.9 |
| CCGATTAACATCAAAATTCCCATTGATGTTAATCGGGTCTTGATTCGCTTGACGCTGCTG | 5.71 | 4.55 |
| CCGATTAACATCACCGAATTTCCTGATGTTAATCGGGTCTTGATTCGCTTGACGCTGCTG | 1.32 | 2.56 |
| CCGATTAACATCACGAAAATCCCTGATGTTAATCGGGTCTTGATTCGCTTGACGCTGCTG | 4.09 | 4.05 |
